Assay outcomes from PubChem.
LAP4-GFP MLPCN – modulators of LAP4-GFP expression in yeast, primary screen, S. cerevisiae, multiplex flow cytometry, MLPCN library; GFP response vs DMSO, % at 10 µM; AID 2023, 2009; 3 h; median GFP as percent of DMSO wells; hit rate 0.34% among 320,000;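 active means GFP response vs DMSO above a set limit, about the screen mean plus 3 SD, cut at about 150% in these data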
AGP1 TOR yeast – modulators of AGP1-GFP expression in yeast TOR pathway, primary screen, cell-based, multiplex flow cytometry, S. cerevisiae, MLPCN library | GFP response vs DMSO, % at 10 µM | hit rate 0.02% among 320,000 | 3 h; GFP as percent of DMSO wells | AID 2066, 2009;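 active means GFP response relative to DMSO above a set limit, near screen average plus 3 SD, cut at about 150% in these data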;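 further: median GFP channel fluorescence of the gated AGP1 strain per well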
RPL19A TOR yeast – RPL19A-GFP expression modulators in yeast, primary screen, cell-based, S. cerevisiae, multiplex flow cytometry, MLPCN. S. cerevisiae RPL19A-GFP strain, 3 h; active compounds read low. percent response vs DMSO, % at 10 µM. hit rate 0.3% among 330,000. AID 2025, 2009;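 active means percent response vs DMSO below 50%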;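 further: median channel GFP fluorescence of the barcoded RPL19A-GFP strain; ratio of sample median GFP to plate DMSO average so 100% = DMSO; lower means less RPL19A-GFP as with rapamycin TOR inhibition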
CIT2 TOR yeast – modulators of CIT2-GFP expression in yeast, primary screen, S. cerevisiae, GFP fusion, multiplex flow cytometry, MLPCN library; S. cerevisiae CIT2-GFP strain, 3 h; 100 means same as DMSO wells; GFP response vs DMSO, % at 10 µM; hit rate 0.065% among 320,000; AID 2029, 2009;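 active means GFP response relative to DMSO above a set limit, near the screen mean plus 3 SD, cut at about 150% in these data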;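 further: ratio of well median GFP fluorescence to mean of DMSO wells on the plate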
MEP2 TOR yeast – modulators of MEP2-GFP levels in yeast, primary screen, S. cerevisiae, multiplex flow cytometry, MLPCN library; S. cerevisiae MEP2-GFP strain, 3 h; 100% = DMSO control level; AID 2016, 2009; GFP response vs DMSO, % at 10 µM; hit rate 0.51% among 330,000;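 active means GFP response versus DMSO above a set limit, roughly screen mean plus 3 SD, cut at about 180% in these data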;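 further: median GFP fluorescence of the barcode-gated MEP2-GFP cells per well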
LAP4-GFP pick2 – LAP4-GFP expression modulators in yeast, confirmation, cell-based, second cherry pick, flow cytometry. shares compounds with LAP4-GFP MLPCN. S. cerevisiae LAP4-GFP strain, 3 h. GFP response vs DMSO, % at 10 µM. hit rate 20% among 590;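 active means GFP signal as percent of the solvent control above about 150%, meaning raised reporter expression, limit read from the data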;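 further: ratio of well median GFP fluorescence to plate DMSO mean so 100% = DMSO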
MEP2-GFP pick2 – modulators of MEP2-GFP levels in yeast, confirmation, S. cerevisiae, flow cytometry GFP, second cherry picks; shares compounds with LAP4-GFP MLPCN; S. cerevisiae MEP2-GFP strain, 3 h; GFP response vs DMSO, % at 10 µM; hit rate 10% among 590; AID 2622, 2010;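 active means GFP signal above 150% of the solvent control wells, that is a rise of more than half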;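 further: median channel GFP fluorescence of all gated yeast cells per well; ratio of median GFP to plate DMSO average so 100% = DMSO level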
RPL19A GFP CP2 – RPL19A-GFP modulators in TOR pathway yeast, confirmation, cell-based, S. cerevisiae, flow cytometry, second cherry pick. shares compounds with LAP4-GFP MLPCN. S. cerevisiae RPL19A-GFP strain, 3 h; active compounds read low; 100% means same as DMSO wells. GFP response vs DMSO, % at 10 µM. hit rate 3% among 590. AID 2623, 2010;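 active means under 65% GFP response relative to DMSO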;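 further: median GFP channel fluorescence per well over the all cells gate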
CIT2-GFP pick2 – modulators of CIT2-GFP expression in yeast, confirmation, flow cytometry, second cherry pick, single plex. shares compounds with LAP4-GFP MLPCN. GFP response vs DMSO, % at 10 µM. S. cerevisiae CIT2-GFP strain, 3 h; DMSO control wells read 100%. hit rate 8% among 590;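 active means GFP response vs DMSO above about 150%, limit read from the data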;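 further: median green fluorescence per well over all gated yeast cells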
AGP1 GFP CP2 – AGP1-GFP expression modulators, hit retest, confirmation, cell-based, flow cytometry, S. cerevisiae, cherry pick set 2 | shares compounds with LAP4-GFP MLPCN | 590 tested, under 10 active | percent response vs DMSO, % at 10 µM | AID 2643, 2010 | S. cerevisiae AGP1-GFP strain, 3 h;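 active means over 150 percent of DMSO response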;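 further: median GFP channel fluorescence over all cells without mother daughter split; sample median GFP divided by mean DMSO control so 100% equals DMSO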
Yeast autofluor – compound autofluorescence in yeast s288c, dose response, artefact control for yeast TOR pathway GFP screen, s288c strain | S. cerevisiae s288c, 520 nm autofluorescence, flow cytometry, 3 h; active compounds read high; zero means same as solvent-only cells | shares compounds with LAP4-GFP MLPCN | fluorescence change (kMESF span) at 33 µM | 610 tested, under 10 active | AID 2757, 2010;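 active means fluorescence span over the dose series, or activity score, above about 33, limit read from the data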
Yeast autofl DR – autofluorescence of compounds in yeast s288c, dose response, artefact control for yeast TOR pathway GFP screen, primary hits, KU SAR, s288c parental; shares compounds with LAP4-GFP MLPCN; S. cerevisiae s288c parental, compound autofluorescence, flow cytometry, 3 h; fluorescence change (span) at 33 µM; 110 tested, under 10 active; AID 488829, 2010;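 active means fluorescence change span, or the activity score built from it, above 25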
TORC1 bypass – wild-type yeast growth inhibition sparing TORC1 bypass cells, mechanism study for yeast TOR pathway GFP screen, BY4741 wild type, TORC1 bypass strain; growth rating (0-3) at 30 µM; S. cerevisiae BY4741 spot growth rating, 48-72 h; active compounds read low; shares compounds with LAP4-GFP MLPCN; 120 tested, under 10 active;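 active means growth rating at most 1 for wild type yeast while the TORC1 bypass strain still grows fully, rated 3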
Starred values were filed as active, the others as inactive; u = inconclusive; x = not tested or not shown; [ ] = another dose, or the depositor's remark. Only some compounds are listed: those with a hit (about 0.93% of all), similar ones and a draw of the others.

SMILES	LAP4-GFP MLPCN	AGP1 TOR yeast	RPL19A TOR yeast	CIT2 TOR yeast	MEP2 TOR yeast	LAP4-GFP pick2	MEP2-GFP pick2	RPL19A GFP CP2	CIT2-GFP pick2	AGP1 GFP CP2	Yeast autofluor	others
Cc1ccc(CNC(=O)/C=C/c2cccs2)cc1	91.1	80.4	121.1	95.3	87.4	x	x	x	x	x	x
CC12CCC(C(=O)N3CCCc4ccccc43)(CC1=O)C2(C)C (configuration not stated)	106.4	100.0	98.7	92.0	103.8	x	x	x	x	x	x
Cc1cc([N+](=O)[O-])ccc1NC(=O)Nc1ccc(F)cc1F	170.6*	52.0	59.1	70.5	109.1	101.0	101.5	96.2	99.5	96.7	x
O=C1N(c2ccccc2C(F)(F)F)OC1(Cc1ccccc1)c1ccccc1 (configuration not stated)	93.8	96.5	95.7	100.8	98.5	111.5	106.5	109.3	112.0	102.8	0
O=C(OCn1ncc(Br)c(Br)c1=O)c1ccccc1Cl	203.1*	96.4	87.5	84.4	89.8	x	x	x	x	x	0
CCOC(=O)c1cc(C)sc1NC(=O)CN1CCN(C(=O)C2CCCO2)CC1 (configuration not stated)	87.0	93.9	95.6	94.2	96.5	x	x	x	x	x	x
O=C(/C=C/c1ccccc1)NC(=S)NNC(=O)Cc1cccs1	106.9	94.4	95.3	77.1	107.0	104.2	101.3	96.3	102.9	100.2	0.2
CN(CC1CCCN(CCc2ccc(F)cc2)C1)C(=O)CCC(N)=O (configuration not stated)	85.5	100.4	101.6	112.3	101.9	x	x	x	x	x	x
COC(=O)/C(=C/c1c[nH]c2ccccc12)[N+](=O)[O-]	177.9*	89.1	85.4	86.3	87.5	x	x	x	x	x	0.1
O=C1C(Br)=Cc2cccc3cccc1c23	87.3	u	34.8*[may fluoresce violet]	u	388.6*[may fluoresce violet]	x	x	x	x	x	x
CN(C(=O)COC(=O)c1ccc2ccccc2n1)C1CCCCC1	96.5	107.7	106.0	108.7	114.3	x	x	x	x	x	x
Cc1ccc(NC(=O)c2cc(N3C(=O)C=CC3=O)ccc2N2CCOCC2)cc1Cl	152.7*	78.6	72.2	69.6	98.2	162.3*	183.4*	80.0	144.6	92.3	1.72	Yeast autofl DR=1.46;TORC1 bypass=3
CCSC1=NSC2=NC(=O)/C(=C\c3coc4ccccc4c3=O)C(=N)N12	130.4	39.8	85.1	73.9	268.0*	308.6*	169.4*	169.1	161.3*	113.5	x
COc1ccc(NC(=O)N2CCCC2C(=O)NCC2CCCCC2)cc1 (configuration not stated)	85.5	92.8	101.0	107.4	100.7	x	x	x	x	x	x
COc1ccc(NC(=O)c2c(N)no[n+]2[O-])cc1	91.2	87.0	97.0	95.6	94.4	x	x	x	x	x	x
CN(C)c1ccc(C(=O)c2ccc(O)cc2O)cc1	206.4*	57.9	80.6	83.9	84.9	105.2	99.6	99.1	90.4	88.9	x
CCN(CC)Cc1c(C(=O)N/N=C/c2cccc3ccccc23)nnn1-c1nonc1N	102.0	96.1	99.0	105.7	111.5	x	x	x	x	x	x
Cc1ccc(Cn2c(SCCN3CCCCC3)nc3c2c(=O)n(C)c(=O)n3C)cc1	95.3	97.9	94.8	90.1	96.5	x	x	x	x	x	x
Cc1ccc(NC(=O)CSc2nnc(-c3ccncc3)o2)cc1C	98.6	101.5	98.3	96.8	97.1	x	x	x	x	x	x
O=C(c1ccc([N+](=O)[O-])o1)N1CCN(c2nc3c(F)cc(F)cc3s2)CC1	167.4*	79.2	60.4	131.1	146.4	x	x	x	x	x	9.47
Cc1ccc(Oc2ccccc2/C=C/C(=O)O)cc1	113.4	92.8	103.3	91.0	98.9	x	x	x	x	x	x
O=c1c2c([N+](=O)[O-])cc([N+](=O)[O-])cc2sn1Cc1ccccc1	107.4	100.7	98.7	99.0	99.8	x	x	x	x	x	x
Cc1cccc(C(=O)NC(=S)NCc2ccccc2)c1	108.3	94.6	98.7	92.0	98.1	x	x	x	x	x	x
COc1ccc(NC(=O)Nc2ccc(F)cc2F)c(C)c1	107.7	104.2	96.5	92.8	105.0	x	x	x	x	x	x
COc1ccccc1N1C(=O)c2cccc3c(C(=O)O)ccc(c23)C1=O	91.7	93.7	90.2	89.6	94.4	x	x	x	x	x	0.2
COC(=O)[C@H](Cc1ccccc1)NC(=O)c1ccc2ccccc2n1	85.0	90.2	95.8	89.1	92.7	x	x	x	x	x	x
COc1ccccc1C(=O)NNC(=O)C1CCCO1 (configuration not stated)	100.4	104.8	102.7	101.3	104.2	x	x	x	x	x	x
Cc1ccc(/C=C/C(=O)N2CCc3ccccc32)o1	168.5*[may fluoresce green]	87.7	100.7	92.4	99.9	104.8	104.8	103.6	101.8	96.0	x
